PubChem BioAssay
A number with no mark means an inactive call. The rule behind the calls is not given here.

molecular target: Pantothenate synthetase (Mycobacterium tuberculosis (strain ATCC 25618 / H37Rv)) (UniProt P9WIL5); experiment: Coupled enzyme confirmation of inhibitors against recombinant Mtb PanC (AID 375); settings: coupled enzyme assay; at 10 µM, active compounds read high;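 note: 0% = full reaction with vehicle and 100% = no enzyme background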
Sequence (P9WIL5 whole entry, looked up): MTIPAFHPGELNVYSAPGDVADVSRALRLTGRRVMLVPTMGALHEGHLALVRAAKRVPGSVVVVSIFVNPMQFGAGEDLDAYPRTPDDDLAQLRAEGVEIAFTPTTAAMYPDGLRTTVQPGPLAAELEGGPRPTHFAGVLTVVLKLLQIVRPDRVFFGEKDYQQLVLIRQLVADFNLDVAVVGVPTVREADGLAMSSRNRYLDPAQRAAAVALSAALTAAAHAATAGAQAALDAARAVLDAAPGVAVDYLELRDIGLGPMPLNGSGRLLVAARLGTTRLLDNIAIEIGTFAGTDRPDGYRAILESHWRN

SMILES | inhibition [%]
Cc1ccc2nc(C(F)(F)F)c(C#N)c(N)c2c1 | 7
CCOC(=O)N1CCN(c2c(N3CCN(c4ccccn4)CC3)c(=O)c2=O)CC1 | 0
CCOC(=O)CN1CC23C=CC(O2)C(C(=O)Nc2ccc(OC)cc2OC)C3C1=O (stereo not given) | 0
COc1ccc(S(=O)(=O)C(C#N)c2nc3ccccc3nc2N2CCCC(C)C2)cc1 (stereo not given) | 0
CCOC(=O)N1CCN(C(=O)c2cccn3c(=O)c4sccc4nc23)CC1 | 0
O=C(c1ccc(Cl)s1)N1CCN(c2nc3ccccc3s2)CC1 | 6
O=C(CCNNC(=O)c1ccncc1)NCc1ccccc1 | 0
COC(=O)c1cn(-c2ccccc2)nc1C(=O)OC | 2
CN1CCN(CC#CCC(O)(c2ccccc2)C2CCCC2)CC1 (stereo not given) | 0
Cc1ccccc1NS(=O)(=O)c1cc(S(C)(=O)=O)ccc1Cl | 0
Cc1nc(NS(=O)(=O)c2ccccc2)sc1NC(=O)OC(C)C | 0
O=C(NCCc1c[nH]c2ccccc12)c1cnc2n(c1=O)CCS2 | 1
CCNc1nc(N2CCOCC2)nc(N(c2ccccc2)c2ccccc2)n1 | 0
CCNc1nc(OC)nc(Oc2ccc(=O)n(-c3ccccc3)n2)n1 | 4
Cc1ccccc1N(CC(=O)NCC1CCCO1)C(=O)C1(C)CC(=O)N=C2C=CC=CN21 (stereo not given) | 0
Cc1ccc(-c2noc(-c3ccccc3C(=O)NCC3CCCO3)n2)cc1 (stereo not given) | 6
Cc1ccc(S(=O)(=O)n2nc(OC(=O)c3ccco3)cc2N)cc1 | 2
O=C1c2ccccc2C(=O)N1CC(O)Cn1nnc2ccccc21 (stereo not given) | 0
CCOc1ccccc1C1NC(=O)NC(C)=C1C(=O)OC1CCCC1C (stereo not given) | 2
CC(C)CNc1oc(-c2ccc(F)cc2)nc1C#N | 2

SMILES | inhibition [%]
COc1ccc(S(=O)(=O)CCC(=O)O)cc1 | 6
COc1cccc(-c2cc(C(F)(F)F)nc(NCc3ccco3)n2)c1 | 0
O=C1CCCC2=C1C(c1ccsc1)CC(=O)N2c1ccccc1 (stereo not given) | 0
Cc1nc2ccccc2n1CCC(=O)Nc1cccc(F)c1 | 4
Nc1nc2ccccc2n1/N=C/c1ccc(Br)cc1 | 1
C=CCn1c(=O)c(C(=O)Nc2ccccc2C(=O)OCC)c(O)c2ccccc21 | 0
COc1ccc(N2C(=O)CC(N3CCCC4CCCCC43)C2=O)cc1 (stereo not given) | 0
CC(=O)Oc1ccc(-c2ccc(C(=O)O)cc2)cc1 | 4
COc1ccc(-c2ccc(CCC(=O)O)n2NC(=O)c2cccs2)cc1 | 0
O=C(NCC1COCCO1)C1CCN(S(=O)(=O)c2ccccc2)CC1 (stereo not given) | 3
Cc1ccccc1Nc1nc(N)nc(CSCc2c(C)noc2C)n1 | 0
OC(COc1ccccc1)CN1C2=NCCCN2c2ccccc21 (stereo not given) | 1
Cc1cc(C)c2oc(=O)cc(CN3CCOCC3)c2c1 | 0
Cc1cccc(OCC(=O)Nc2cc(C)ccc2O)c1 | 0
COc1ccccc1-n1c(SCC(=O)NC(C)(C)C)nnc1-c1ccco1 | 0
Nc1nc(N)nc(-c2ccccc2)n1 | 0
O=C(OCC(=O)N1CCCC1)c1ccccc1OCc1ccccc1 | 0
Nc1ccc(C(=O)OCCCc2nc3ccccc3[nH]2)cc1 | 3
COCCn1c(C)cc(C(=O)COC(=O)c2ccc(N3CCCC3=O)cc2)c1C | 2
CCOC(=O)N1CCN(CC(O)COc2ccccc2C(C)CC)CC1 (stereo not given) | 7
